In PubChem BioAssay (Tox21):
Where “and” joins values, the source holds several entries; their conditions need not be identical. Equal values may be shown once. Records with an inconclusive call do not appear. Where a structure was tested more than once in an assay, its records may differ in their call. Calls of active or inactive are those of the source. The call rests on the fitted dose curve; in most records, active means well fitted curve in the direction sought with a large enough effect in the repeat runs; inconclusive means weak or mixed curves; inactive means no such curve, though single readings can be large; an effect the other way counts as inactive or inconclusive.

experiment: qHTS RealTime-Glo MT Cell Viability Assay in HepG2 cells - 24 hour (AID 1224867); settings: RealTime-Glo luminescence; series mostly up to 76.8 µM; activity change, negative = cytotoxicity: at the top concentration
Outline: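 Cell number in HepG2 cultures estimated from NanoLuc luminescence generated by metabolic reduction of a prosubstrate by living cells. The homogeneous, nonlytic format allowed repeated reads at 0, 8, 16, 24, 32 and 40 h of compound exposure.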
Further: nearly all actives have a fitted effect of over 50% in size.
On the % scale 0 is the no-effect control and ±100 the full control effect; potency means the concentration at half of the fitted maximal effect.

| Structure (SMILES) | activity change, negative = cytotoxicity | Potency |
| --- | --- | --- |
| CCCC[N+](=O)[O-] | 2.36% (inactive) | – |
| CCC1(c2ccccc2)CCC(=O)NC1=O (stereo not drawn) | 1.03% [at 35.3 µM] (inactive) | – |
| ClC(Cl)(Cl)Cl | 0.386% (inactive) | – |
| C=C(Cl)CSC(=S)N(CC)CC | -1.93% (inactive) | – |
| CN(C)CCc1c[nH]c2cccc(OP(=O)(O)O)c12 | 0.639% (inactive) | – |
| O=C1C2CC=CCC2C(=O)N1SC(Cl)(Cl)Cl (stereo not drawn) | – | inactive and 24.1 µM (active) |
| N[C@@H](Cc1ccc(Oc2cc(I)c(O)c(I)c2)c(I)c1)C(=O)O | 1.68% [at 35.3 µM] (inactive) | – |
| Clc1ccc(C(Cl)(Cl)Cl)cn1 | -3.95% (inactive) | – |
| COc1ccc2c(C(=O)c3ccc(Cl)cc3)c(C)n(CC(=O)O)c2c1 | 0.891% [at 35.3 µM] (inactive) | – |
| CCCOC(=O)c1cncn1C(C)c1ccccc1 (stereo not drawn) | -0.637% [at 35.3 µM] (inactive) | – |
| CCOC(=O)C(Cl)Cc1cc(-n2nc(C)n(C(F)F)c2=O)c(F)cc1Cl (stereo not drawn) | -23.6% (inactive) | – |
| COc1ccc(CN2CCNCC2)c(OC)c1OC | 1.21% [at 35.3 µM] (inactive) | – |
| CCOP(=S)(OCC)SCCl | -0.766% (inactive) | – |
| CC(=O)OCC1=C(C(=O)O)N2C(=O)[C@@H](N)[C@H]2SC1 | 0.275% [at 15.8 µM] (inactive) | – |
| CC#Cc1cc(C)nc(Nc2ccccc2)n1 | -12.2% (inactive) | – |
| N#CC(Br)(Br)C(N)=O | 0.626% (inactive) | – |
| CC[C@H](O)C(C[C@H](C)N(C)C)(c1ccccc1)c1ccccc1 | -12% (inactive) | – |
| NCC1(CC(=O)O)CCCCC1 | 0.873% [at 35.3 µM] (inactive) | – |
| CNC(=O)O/N=C(/CSC)C(C)(C)C | 1.86% (inactive) | – |
| CCCCCCCCSC(=O)Oc1cc(Cl)nnc1-c1ccccc1 | 0.54% (inactive) | – |
| CC(C)(C)c1cc(O)ccc1O | – | inactive |

experiment: qHTS RealTime-Glo MT Cell Viability Assay in HEK293 cells - 32 hour (AID 1224868); settings: RealTime-Glo luminescence; series mostly up to 76.8 µM; activity change, negative = cytotoxic: at the top concentration; on activity change, negative = cytotoxic: top concentration of the series differs between compounds
Outline: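 Homogeneous bioluminescent viability format in HEK293 cells (600 cells/well). Following 5 h at 37 C/5% CO2, 23 nL compound was pintooled; the signal was measured repeatedly during 40 h incubation.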

| Structure (SMILES) | activity change, negative = cytotoxic | Potency |
| --- | --- | --- |
| CCCC[N+](=O)[O-] | -0.166% (inactive) | – |
| BrCC1CO1 (stereo not drawn) | 5.91% (inactive) | – |
| CCC1(c2ccccc2)CCC(=O)NC1=O (stereo not drawn) | -4.79% [at 35.3 µM] (inactive) | – |
| ClC(Cl)(Cl)Cl | 0.693% (inactive) | – |
| CCc1ccc(C2CCNCC2)cc1 | 8.75% [at 35.3 µM] (inactive) | – |
| CC(C)C(C)(N)C#N (stereo not drawn) | -4.31% (inactive) | – |
| CC(C)(C)C(=O)C(Cl)Cl | 7.82% (inactive) | – |
| CN(C)C(=O)Oc1cc(OC(=O)N(C)C)cc(C(O)CNC(C)(C)C)c1 (stereo not drawn) | 0.0608% [at 35.3 µM] (inactive) | – |
| CCOC(=O)NC(C)(C)Cc1ccc(Cl)cc1 | 0.105% [at 35.3 µM] (inactive) | – |
| C=C(Cl)CSC(=S)N(CC)CC | -13.9% (inactive) | – |
| CN(C)CCc1c[nH]c2cccc(OP(=O)(O)O)c12 | -2.1% (inactive) | – |
| Cn1c(N)nc2c3cccnc3ccc21 | -11.9% (inactive) | – |
| O=C1C2CC=CCC2C(=O)N1SC(Cl)(Cl)Cl (stereo not drawn) | – | 43.5 µM (active) and 3.04 µM (active) |
| CCNc1nc(NCC)nc(SC)n1 | -14.9% (inactive) | – |
| N[C@@H](Cc1ccc(Oc2cc(I)c(O)c(I)c2)c(I)c1)C(=O)O | 1.14% [at 35.3 µM] (inactive) | – |
| Clc1ccc(C(Cl)(Cl)Cl)cn1 | 1.35% (inactive) | – |

| Structure (SMILES) | activity change, negative = cytotoxic | Potency |
| --- | --- | --- |
| CCNc1nc(Cl)nc(NC(C)(C)C)n1 | -8.15% (inactive) | – |
| COc1ccc2c(C(=O)c3ccc(Cl)cc3)c(C)n(CC(=O)O)c2c1 | 2.53% [at 35.3 µM] (inactive) | – |
| CCCOC(=O)c1cncn1C(C)c1ccccc1 (stereo not drawn) | 3.87% [at 35.3 µM] (inactive) | – |
| CCOC(=O)C(Cl)Cc1cc(-n2nc(C)n(C(F)F)c2=O)c(F)cc1Cl (stereo not drawn) | 0.244% (inactive) | – |
| COc1ccc(CN2CCNCC2)c(OC)c1OC | 6.75% [at 35.3 µM] (inactive) | – |
| CCOP(=S)(OCC)SCCl | 0.818% (inactive) | – |
| CC(=O)OCC1=C(C(=O)O)N2C(=O)[C@@H](N)[C@H]2SC1 | 19.8% [at 15.8 µM] (inactive) | – |
| C=CCc1cc(OC)c2c(c1)OCO2 | 3.93% (inactive) | – |
| N#CC(Br)(Br)C(N)=O | -6.15% (inactive) | – |
| C=C1CC[C@@]2(O)[C@H]3Cc4ccc(O)c5c4[C@@]2(CCN3CC2CC2)[C@H]1O5 | 9.22% [at 35.3 µM] (inactive) | – |
| NCC1(CC(=O)O)CCCCC1 | 3.49% [at 35.3 µM] (inactive) | – |
| [O-][Br+2]([O-])O | 3.6% [at 35.3 µM] (inactive) | – |
| NNC(N)=O | 0.713% (inactive) | – |
| CNC(=O)O/N=C(/CSC)C(C)(C)C | -0.681% (inactive) | – |
| CC(Cc1ccccc1)NCCCCl (stereo not drawn) | 1.38% [at 35.3 µM] (inactive) | – |
| CCCCCCCCSC(=O)Oc1cc(Cl)nnc1-c1ccccc1 | -0.0935% (inactive) | – |
